The values that follow come from PubChem BioAssay.

Activity calls are given as the source filed them.

This test is described as follows: PSAC antagonists in infected red cells, primary screen, cell-based, P. falciparum Indochina, OD700, 2 h (AID 1155).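 Note: lysis reports solute entry through the parasite surface anion channel PSAC; channel blockers reduce lysis of infected cells.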 The following applies: P. falciparum Indochina infected erythrocytes, osmotic lysis OD700; higher = more signal, called active from +8 up or from −8 down.
`COc1ccc([Si](C)(C)[C@@H]2[C@@H](CCO)O[C@]3(C(=O)N(Cc4cccc(N5CCOC5=O)c4)c4ccccc43)[C@H]2C)cc1`: the z-score was 29.8 (active).
To `CCOC(=O)C1=CC[C@H]2C(=O)N(c3ccccc3)C(=O)[C@@H]12` belongs 0.772 (inactive).
To `CCOC(=O)C[C@H]1[C@H](OC(=O)c2ccc(C(=O)c3ccccc3)cc2)[C@@H](NC(=O)Cc2ccc(OC)cc2)c2cc(OCCCO)ccc2N1C(=O)c1ccc2ccccc2n1` belongs 1.05 (inactive).
With `COC(=O)[C@@]1(Cc2ccc(F)cc2)[C@H]2c3cc(C(=O)N(C)C)n(Cc4cc(C)n(C)n4)c3C[C@H]2CN1C(=O)c1ccccc1` the figure was 0.364 (inactive).
In the case of `CCCC[C@@H]1C[C@H]1[C@@H](NC(=O)c1cccnc1)c1ccc(Cl)cc1`, the z-score is 1.51 (inactive).
As for `[N-]=[N+]=Nc1ccccc1C[C@@]1(C(=O)N2CCCCC2)N=C(c2ccc(OCCCO)cc2)O[C@@H]1c1ccccc1N=[N+]=[N-]`, the z-score is 29.5 (active).
For the molecule `C=CCC(OC(C)=O)[C@@H]1[C@@H](N(Cc2ccc(-c3cccc(C(F)(F)F)c3)o2)C(=O)c2cccc3ccccc23)c2cc(OCCCO)ccc2N1C(=O)Cc1ccc2ccccc2c1` (stereo partly specified), the z-score is -0.397 (inactive).
With `CCCCN1CC=CC23O[C@@H]4C=CCOC(=O)[C@@H]4[C@H]2C(=O)N(CCCCCCO)[C@@H]3C1=O` (stereo partly specified) the figure was 0.393 (inactive); with `O=C1C2C=CC(C(O)C=Cc3ccc([N+](=O)[O-])cc3)N(n3cnnc3)C2C(=O)N1Cc1ccccc1` (stereo unspecified), 1.03 (inactive).
In the case of `O=C1[C@H]2C=C(Br)[C@H](C[C@@H]2OCCCCCCO)[C@@]12CO2`, the z-score is 0.318 (inactive).
With `CCCCCCCCCCC(O)C1C=CC2C(=O)NC(=O)C2N1Nc1ccc(Cl)cc1Cl` (stereo unspecified) the figure was 2.51 (inactive); with `C=CC1c2cc(O)c(OC)cc2CCN1Cc1cccc(OC(F)(F)F)c1` (stereo unspecified), 0.544 (inactive).
In the case of `CC(C)[Si](C#C[Si](C(C)C)(C(C)C)C(C)C)(O[C@H](C)c1cn(Cc2ccccc2)nn1)C(C)C`, the z-score was 0.0422 (inactive).
With `O=C1O[C@H](c2ccccc2)[C@H](c2ccccc2)N2[C@H]1[C@@H](C(=O)NC[C@H](O)c1ccccc1)[C@]1(C(=O)Nc3ccc(C#CC4=CCCCC4)cc31)[C@H]2c1ccccc1OCCO` the figure was 2.06 (inactive); with `COc1ccc(-c2cc3c(c(Cc4ccccc4)n2)[Si](C(C)C)(C(C)C)OC3)cn1`, 0.139 (inactive).
To `C=CCC(OC(C)=O)[C@@H]1[C@@H](N(Cc2ccc(-c3cccc(C(F)(F)F)c3)o2)C(=O)Cc2ccc(OC)cc2)c2cc(OCCCO)ccc2N1C(=O)c1ccc2ccccc2c1` (stereo partly specified) belongs 1.01 (inactive); to `CCC(CC)C(O)C1C=CC2C(=O)N(c3ccccc3)C(=O)C2N1Nc1ccccc1` (stereo unspecified), 0.696 (inactive); to `CN1C(=O)C2C=CC(C(O)c3c(F)cccc3Cl)N(NC(=O)OC(C)(C)C)C2C1=O` (stereo unspecified), 0.119 (inactive).
With `C=C[C@H](C)[C@@H](OC(=O)Nc1ccc(SC)cc1)c1ccc(O)c2ccccc12` the figure was 9.84 (active); with `COc1ccccc1CN1C(=O)c2ccccc2[C@@H](C(=O)NCc2ccccc2)[C@@H]1c1ccc(CO)cc1`, 0.566 (inactive).
With `O=C1OCC=C[C@H]2OC34C=CCN(Cn5nnc6ccccc65)C(=O)[C@H]3N(CCCCCO)C(=O)[C@@H]4[C@@H]12` (stereo partly specified), the z-score was 0.212 (inactive).
To `Cc1ccc(S[C@]2(C(=O)NCC(C)C)CC(=O)N(Cc3cc(C(F)(F)F)cc(C(F)(F)F)c3)[C@@H]2c2ccc(CO)cc2)cc1` belongs 0.596 (inactive); to `CS(=O)(=O)CCOC(=O)C1=CC(CCCO)=CC(C2CC2)N(Cc2cc3c(cc2Br)OCO3)C=C1C(=O)OCCS(C)(=O)=O` (stereo unspecified), 1.02 (inactive); to `C=CCOC(=O)[C@H]1[C@@H]2C(=O)O[C@@H](c3ccccc3)[C@@H](c3ccccc3)N2[C@@H](c2ccc(OCCOC(=O)[C@H]3C[C@H]4C(=O)N[C@@H](CCCCN(C)C)C(=O)N4[C@H]3c3cccc(OCCO)c3)cc2)[C@]12C(=O)Nc1ccc(I)cc12`, 0.381 (inactive).
To `COc1ccc([Si](C)(C)[C@H]2[C@H](CC(=O)N3CCC[C@H]3CO)O[C@@]3(C(=O)N(Cc4cccc(N5CCOC5=O)c4)c4ccccc43)[C@@H]2C)cc1` belongs 1.13 (inactive); to `O=C1OCCC=C[C@H]2OC34C=CCN(c5ccc(Cl)cc5)C(=O)[C@H]3N(CCCO)C(=O)[C@@H]4C12` (stereo partly specified), -0.131 (inactive); to `COc1ccc(C(O)C2C=CC3C(=O)N(C)C(=O)C3N2N(c2ccccc2)c2ccccc2)c2ccccc12` (stereo unspecified), 1.4 (inactive).
For the molecule `COCC(=C=CC[C@H](O)c1cccc(OCCO)c1)CCO`, the z-score was -0.115 (inactive).
To `CC[C@@H]1C=C(C(=O)O)[C@H](c2ccc(C)cc2)N1S(=O)(=O)c1ccc(C)cc1` belongs 0.661 (inactive); to `O=C1NC(=O)C2C1C=CC(C(O)C1CC=CCC1)N2Nc1ccccn1` (stereo unspecified), -0.0567 (inactive).
With `COc1ccc(C(=O)Nc2cccc(CN3C(=O)[C@]4(O[C@H](CCn5cc(CCO)nn5)[C@@H]([Si](C)(C)c5ccc(OC)cc5)[C@@H]4C)c4ccccc43)c2)cc1` the figure was 2.29 (inactive); with `CS(=O)(=O)CCOC(=O)C1=CC(CCCO)=CC(c2ccc(CN3CCCC3)cc2)N(Cc2cccc(OC(F)(F)F)c2)C=C1C(=O)OCCS(C)(=O)=O` (stereo unspecified), 0.942 (inactive).
To `COC(=O)c1c2oc(c1C(=O)OC)C(=O)N[C@@H](C(C)C)Cn1cc(nn1)C1(CCCCC1)NC(=O)N[C@H](CO)CC2` belongs 0.782 (inactive).
Consider `O=C1O[C@@H](c2ccccc2)[C@@H](c2ccccc2)N2[C@@H](c3ccc(OCCO)cc3)[C@]3(C(=O)Nc4ccc(C#CCCO)cc43)[C@@H](C(=O)NC[C@H](O)c3ccccc3)[C@H]12`, for which the z-score was 1.4 (inactive).
With `CC(c1ccccc1)C(O)C1C=CC2C(=O)N(c3ccccc3)C(=O)C2N1Nc1ccccc1` (stereo unspecified) the figure was 0.386 (inactive).
To `CC1CC/C=C\[C@H]2OC34C=CCN(Cc5ccccc5)C(=O)[C@H]3N(C(C)CO)C(=O)[C@@H]4C2C(=O)O1` (stereo partly specified) belongs 0.365 (inactive).
